Assay outcomes: PubChem BioAssay, The Scripps Research Institute Molecular Screening Center
Sampled rows, rich in hits. Any-hit rate of the full collection: about 2.4%.
ASK1 primary: ASK1 kinase inhibitors, primary screen, biochemical, AlphaScreen | hit rate 0.99% among 22,000 | AID 1159602, 2016 | Mitogen-activated protein kinase kinase kinase 5 (Homo sapiens), Q99683 | inhibition, % at 7.44 µM | AlphaScreen MKK6 phosphorylation by ASK1, luminescence; in the data active = inhibition above about 35%;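 also: 0% = median of compound wells and 100% = no enzyme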
ULK1 primary: ULK1 kinase inhibitors, primary screen, biochemical, AlphaScreen | hit rate 1.9% among 30,000 | AID 1259251, 2017 | inhibition, % at 5.96 µM | AlphaScreen Atg13 phosphorylation by ULK1, luminescence; in the data active = inhibition above about 43%;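 also: 0% = median of compound wells and 100% = no enzyme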
An asterisk follows results filed as active; / = not tested or not shown.

SMILES	ASK1 primary	ULK1 primary
CCCCCOc1ccc(C(CN)CC(=O)O)cc1 (centres undefined)	/	7.6
COc1ccc(CCN2CCC(=O)CC2)cc1OC	/	-4.2
COc1ccc(Cc2nccc3cc(OC)c(OC)cc23)cc1OC	/	68.6*
FC(F)(F)c1cnc(Nc2ccc3[nH]cc(C4=CCNCC4)c3c2)cc1Nc1ccccn1	27.6	-17.4
CCC(=O)C(CC(C)N(C)C)(c1ccccc1)c1ccccc1 (centres undefined)	/	-8.5
COc1cccc([C@@H](C)NC(=O)c2cn(CCN3CCCC3)c3cc(-c4cn[nH]c4)ccc23)c1	-5.3	-8.2
CC(C)=CC1C(C(=O)OC(C#N)c2cccc(Oc3ccccc3)c2)C1(C)C (centres undefined)	/	-1.5
O=C1OC(c2ccc(O)c(S(=O)(=O)O)c2)(c2ccc(O)c(S(=O)(=O)O)c2)c2c(Br)c(Br)c(Br)c(Br)c21	/	63.8*
